Drawing on PubChem BioAssay (NCI), this text covers growth for 15 molecules.

Some test systems named below: HCT-15 colon; HT29 colon; SNB-75 CNS; SNB-19 CNS; U251 CNS; SK-MEL-5 melanoma; UACC-62 melanoma; LOX IMVI melanoma; SK-MEL-28 melanoma.
What all share (assay): NCI-60 one-dose screen, 48 h (100 = growth as untreated, 0 = no growth, -100 = all killed)
Common to all, as to conditions: 10 µM unless noted

Compounds without any hit were thinned out: in the full panel of roughly 83,000, 20% have a hit.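 Cells were grown in 96-well plates and exposed to the test compound at a single concentration for 48 hours; results are reported as percent growth, with values below 10 considered active.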 Unmarked numbers belong to inactive results. Active and inactive are the calls of the source.

In the case of `COc1ccc(CCNc2nc3c(c(=O)n(Cc4ccc(Br)cc4)c(=O)n3C)n2C)cc1OC`, the growth in the assay on HCT-15 colon was 102%; in the assay on HT29 colon it was 103%; in the assay on SNB-75 CNS, 84.5%; in the assay on SNB-19 CNS, 94.5%; in the assay with U251 CNS it was 92%; with SK-MEL-5 melanoma, 68%. For the same molecule, the growth was 74.8% with UACC-62 melanoma, 94.5% in the assay on LOX IMVI melanoma and 99% in the assay with SK-MEL-28 melanoma.

In the case of `COc1ccc(C(=O)COc2ccc(/C=C3\COc4ccc(OC)cc4C3=O)cc2)cc1`, the growth with HCT-15 colon was 77.5%; in the assay with HT29 colon it was 93%; with SNB-75 CNS, 91.7%; in the assay on SNB-19 CNS it was 101%; in the assay on U251 CNS, 84.3%; with UACC-62 melanoma, 85.1%. Besides, the values for the growth in the assay with LOX IMVI melanoma and in the assay with SK-MEL-28 melanoma were 80.7% and 94.5%, respectively.

Turning to `Cn1c(NCCc2ccc(O)c(O)c2)nc2c1c(=O)n(Cc1ccc(Br)cc1)c(=O)n2C`, the growth in the assay with HCT-15 colon was 42.7%; in the assay with HT29 colon it was 96.8%; with SNB-75 CNS, 74.6%; with SNB-19 CNS, 79.8%; in the assay on U251 CNS, 82.8%; with UACC-62 melanoma, 82%. Moreover, the growth in the assay with LOX IMVI melanoma was 87.9%; with SK-MEL-28 melanoma, 82.6%.

For the molecule `CCOC(=O)c1sc2nc(-c3cccc(O)c3)nc(N3CCOCC3)c2c1C`, the growth in the assay on HCT-15 colon was 43.7%; with HT29 colon, 98.2%; with SNB-75 CNS, 21.1%; in the assay on SNB-19 CNS, 69.2%; in the assay with U251 CNS it was 58.5%; with UACC-62 melanoma it was 71.8%. Further, the figures for the growth with LOX IMVI melanoma and in the assay on SK-MEL-28 melanoma were 57.3% and 63.7%, respectively.

In the case of `Oc1ccc(N=Cc2ccccc2O)cc1`, the growth in the assay with HCT-15 colon is 120%; with HT29 colon, 99%; with SNB-75 CNS, 89.1%; in the assay with SNB-19 CNS it was 93.1%; with U251 CNS it was 83.3%; with SK-MEL-5 melanoma, 92.3%. Further, the growth with LOX IMVI melanoma was 104%; in the assay on SK-MEL-28 melanoma, 127%.

As to `CCCc1cc(=O)n2c(C(=O)Nc3cccc(C(=O)OCC)c3)c(C(=O)Nc3ccc(F)cc3)sc2n1`, the growth in the assay with HCT-15 colon was 66.4% [30 µM]; with HT29 colon, 67.5% [30 µM]; in the assay with SNB-75 CNS, 25.6% [30 µM]; in the assay with SNB-19 CNS, 43.8% [30 µM]; with U251 CNS, 13.2% [30 µM]; with SK-MEL-5 melanoma, 66.6% [30 µM]. Moreover, the values for the growth in the assay on UACC-62 melanoma, in the assay on LOX IMVI melanoma and with SK-MEL-28 melanoma were 104% [30 µM], 46.8% [30 µM] and 88.3% [30 µM], respectively.

Take `O=[N+]([O-])c1ccccc1/C=N\NC(=S)N/N=C/c1ccccc1[N+](=O)[O-]`: the growth with HCT-15 colon was 35.8%; in the assay with HT29 colon, 21.5%; in the assay on SNB-75 CNS, 72.4%; with SNB-19 CNS, 69%; in the assay with U251 CNS, 62.7%; in the assay with SK-MEL-5 melanoma, 59.1%. For the same molecule, the growth is 43.4% with LOX IMVI melanoma and 78.2% with SK-MEL-28 melanoma.

Regarding `COc1cc(-c2ccc3c(c2)NC(=O)/C3=C\c2ccc[nH]2)ccc1O`, the growth is 14.1% in the assay with HCT-15 colon; 18.9% in the assay on HT29 colon; 47.2% in the assay with SNB-75 CNS; 34.8% in the assay with SNB-19 CNS; 15.4% in the assay with U251 CNS; -27.5% (active) in the assay on SK-MEL-5 melanoma. Moreover, the growth in the assay on UACC-62 melanoma was 32.2%; in the assay with LOX IMVI melanoma it was -8.36% (active); with SK-MEL-28 melanoma, 37.5%.

With `COc1cccc(/C=C2\SC(=Nc3ccc(NC(C)=O)cc3)NC2=O)c1OC`, the growth in the assay with HCT-15 colon is 96.5%; in the assay with HT29 colon, 116%; in the assay with SNB-75 CNS, 67.5%; in the assay on SNB-19 CNS, 97.7%; with U251 CNS, 93.1%; in the assay with UACC-62 melanoma, 98%. Moreover, the results for the growth in the assay with LOX IMVI melanoma and in the assay with SK-MEL-28 melanoma were 95.7% and 101%, respectively.

`O=C(NCCN1CCOCC1)Nc1ccc(-c2cc3c(Nc4ccc(Oc5cccc(C(F)(F)F)c5)c(Cl)c4)ncnc3s2)cc1`: the growth is -56.2% (active) in the assay with HCT-15 colon; -69.2% (active) with HT29 colon; -48.4% (active) in the assay with SNB-75 CNS; 43.1% with SNB-19 CNS; 0.383% (active) in the assay on U251 CNS; -40.3% (active) in the assay on UACC-62 melanoma. The growth is -86.6% (active) in the assay on LOX IMVI melanoma and -49.8% (active) in the assay with SK-MEL-28 melanoma.

With `CC(C)(C)c1cc(C(C)(C)C)cc(S(=O)(=O)Nc2cc3ccccc3cc2C(=O)NCCN)c1`, the growth is 38.8% in the assay with HCT-15 colon; -43.7% (active) in the assay on HT29 colon; 63.4% in the assay with SNB-75 CNS; 68.9% with SNB-19 CNS; -21.8% (active) with U251 CNS; 55% with UACC-62 melanoma. In addition, the growth in the assay on LOX IMVI melanoma is -77.8% (active); in the assay with SK-MEL-28 melanoma, -44.9% (active).

Take `COc1cc(C(=O)/C=C/c2cccnc2Nc2ccc(Cl)cc2)cc(OC)c1OC`: the growth in the assay with HCT-15 colon is -45.9% (active); with HT29 colon, -55.1% (active); with SNB-75 CNS it was -74.7% (active); in the assay with SNB-19 CNS it was -80.5% (active); with U251 CNS, -95.3% (active); with SK-MEL-5 melanoma it was -86.8% (active). Moreover, the growth in the assay on UACC-62 melanoma was -67% (active); in the assay with LOX IMVI melanoma, -65.5% (active); in the assay on SK-MEL-28 melanoma, -80.4% (active).

Take `Cc1cc2nc(NC(=O)CN3CCN(CCN4C(=O)c5cccc6cccc(c56)C4=O)CC3)sc2cc1C`: the growth in the assay with HCT-15 colon is 81.1%; in the assay on HT29 colon, 51.8%; with SNB-75 CNS it was 77.8%; in the assay with SNB-19 CNS, 75.3%; in the assay with U251 CNS, 73.2%; in the assay with UACC-62 melanoma, 83.8%. In addition, the results for the growth in the assay on LOX IMVI melanoma and in the assay with SK-MEL-28 melanoma were 77.9% and 106%, respectively.

As to `O=C(CN1C(=O)/C(=C/c2ccc(Cl)cc2)SC1=S)NCCCN1CCOCC1`, the growth in the assay on HCT-15 colon is 93.1%; in the assay with HT29 colon, 114%; with SNB-75 CNS, 92.8%; with SNB-19 CNS it was 97.9%; with U251 CNS, 98.4%; with SK-MEL-5 melanoma, 95.7%. In addition, the values for the growth with LOX IMVI melanoma and in the assay on SK-MEL-28 melanoma were 90.5% and 101%, respectively.

Regarding `CCN(CC)c1ccc(-c2cc(-c3cc(OC)c(OC)c(OC)c3)nc(N3CCOCC3)c2C#N)cc1`, the growth in the assay on HCT-15 colon was 10.7%; in the assay with HT29 colon it was 2.21% (active); with SNB-75 CNS, 29.8%; with SNB-19 CNS it was 79%; in the assay with U251 CNS, 36.7%; with UACC-62 melanoma it was -58% (active). The results for the growth with LOX IMVI melanoma and in the assay on SK-MEL-28 melanoma were -77.3% (active) and 21.8%, respectively.
